For five molecules, growth results are on record in PubChem BioAssay (NCI).

Each structure is given as a SMILES string. This is part of a sample that, as a whole, favours compounds with a hit. Of some 83,000 tested, about 20% had one in any assay.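 Single-concentration screen, 48 h exposure, 96-well plates. Endpoint: percent growth. Below 10 = active.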 A number with no mark means an inactive call. Calls of active or inactive are those of the source.

Assay in all cases: NCI-60 one-dose screen, 48 h (100 = growth as untreated, 0 = no growth, -100 = all killed)
Conditions in all cases: 10 µM

Experiment [1] concerns 786-0 renal.
Experiment [2] relates to MALME-3M melanoma.
Experiment [3] concerns MDA-MB-231 breast.
Experiment [4] concerns SF-268 CNS.
Experiment [5] relates to SF-295 CNS.
For experiment [6], the system named is UACC-257 melanoma.
Experiment [7] has as its system U251 CNS.
For experiment [8], the system named is PC-3 prostate.
For experiment [9], the system named is UACC-62 melanoma.
The subject of experiment [10] is SK-MEL-2 melanoma.
In experiment [11] the test system is SN12C renal.
The test system of experiment [12] is UO-31 renal.
In experiment [13] the test system is TK-10 renal.
Experiment [14] has as its system ACHN renal.
Experiment [15] concerns A498 renal.
The subject of experiment [16] is OVCAR-5 ovarian.
Experiment [17] deals with OVCAR-3 ovarian.
Experiment [18] deals with HS 578T breast.
Experiment [19] relates to NCI/ADR-RES ovarian.
Experiment [20] deals with BT-549 breast.

With `Cc1ccc2c(c1)C(=O)/C(=C/c1c[nH]c3ccccc13)S2`, the growth is 63.9% in experiment [1]; 91.9% in experiment [2]; 59.7% in experiment [3]; 44.9% in [4]; 73.2% in [5]; 72.4% in experiment [6]. In addition, the growth in [7] was 22.7%; in experiment [8] it was 23.7%; in experiment [9], 54.4%; in experiment [10], 99.7%; in experiment [11] it was 51.2%; in experiment [12], 40.4%. Also, the growth in experiment [13] was 105%; in [14], 58.2%; in experiment [15], 127%; in experiment [16] it was 87%; in experiment [17], 42.7%; in [18], 55.6%. The growth is 71.6% in experiment [19] and 33.8% in [20].

Turning to `CC1(C)CC(=O)C2=C(C1)N(Cc1ccc(C(=O)O)cc1)C1=C(C(=O)CC(C)(C)C1)C2c1ccc(Cl)cc1`, the growth in [1] was 95.5%; in experiment [2] it was 105%; in experiment [3], 106%; in [4] it was 106%; in experiment [5], 99.4%; in experiment [6], 101%. Moreover, the growth in experiment [7] is 105%; in [8] it was 109%; in [9] it was 89.9%; in [10] it was 97.6%; in experiment [11] it was 103%; in experiment [12], 81.6%. Also, the growth is 92.2% in experiment [13]; 116% in experiment [14]; 95.8% in [15]; 106% in experiment [16]; 112% in experiment [17]; 105% in experiment [18]. Further, the growth in [19] is 95.3%; in experiment [20], 93.5%.

Regarding `O=C(CC(=O)Nc1ccc(Oc2ncnc3scc(Nc4n[nH]c(=S)s4)c23)cc1)Nc1ccc(Cl)cc1`, the growth in experiment [1] is 101%; in experiment [2], 109%; in experiment [3], 73.8%; in experiment [4], 85%; in experiment [5], 99.6%; in experiment [6] it was 104%. Besides, the growth in [7] is 90.4%; in experiment [8] it was 74%; in experiment [9], 53.6%; in [10], 98.3%; in experiment [11], 88.1%; in experiment [12], 47%. Also, the growth was 137% in [13]; 77.4% in experiment [14]; 108% in experiment [15]; 79% in experiment [16]; 82.7% in experiment [17]; 86% in experiment [18]. The growth in [19] is 89.6%; in experiment [20], 80.2%.

As to `Cc1cc(N=C2NC(=O)S/C2=C\c2ccc(F)cc2)n[nH]1`, the growth in experiment [1] is 10.3%; in experiment [2] it was -7% (active); in experiment [3], 9.79% (active); in experiment [4], 29%; in experiment [5] it was 12.1%; in experiment [6], 19.6%. Also, the growth in experiment [7] was 5.06% (active); in experiment [8], 6.14% (active); in experiment [9], -19.6% (active); in [10], 11%; in [11], 22.8%; in [12], 12.1%. For the same molecule, the growth in experiment [13] was 32.7%; in experiment [14], 27.4%; in [15], 64%; in experiment [16], 31%; in experiment [17], 20.2%; in experiment [18] it was 10%. Besides, the growth was 9.56% (active) in experiment [19] and 3.56% (active) in experiment [20].

Consider `O=C(Nc1ccc(Oc2ncnc3scc(Nc4n[nH]c(=S)s4)c23)cc1)C1(C(=O)Nc2cccc(C(F)(F)F)c2)CC1`, for which the growth in [1] is 107%; in [2], 95.8%; in experiment [3] it was 92.7%; in experiment [4] it was 102%; in experiment [5], 108%; in experiment [6] it was 110%. Besides, the growth in experiment [7] was 110%; in experiment [8], 103%; in [9], 86.5%; in [10] it was 113%; in experiment [11], 108%; in [12] it was 69.4%. The growth in experiment [13] was 143%; in [14], 95.6%; in [15], 122%; in experiment [16] it was 87.9%; in experiment [17], 104%; in experiment [18], 100%. In addition, the figures for the growth in experiment [19] and in experiment [20] were 104% and 96.1%, respectively.
